# Laboratory results from the supplement of paper PMC6555819.
# Tested on: RARa:RXR (NR concentration 270 nM, RXRa partner concentration 90 nM)
# Test: PBM binding z-score (relative to random genomic background probes); higher = stronger binding; sequences stand for … in GC…GCGATTGACAGCGTAGAATGAAGG
# In short: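 On custom Agilent 4×180K arrays, double-stranded probes with 34-nt variable regions carried direct-repeat seeds, single-nucleotide variants, half-site ablations or random human genomic background. Ligand-free nuclear receptor dimers were applied for 1 h, and binding was read with antibodies against each partner (one per run). Binding z-scores come from regression-normalized fluorescence, with the random background probes as reference.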
row,Sequence,PBM binding z-score
1,TGAATGAGGTTAAAGATCACGGAACGTGGCGTCG,4.67
2,TATACAGGGTCAAAGGCCAGGGTACGAATGTCGA,6.05
3,CCTTACGGGACACGAGGTTATAGCACGACGAGCG,0.935
4,CTACCAAGGTGAACAAGGTCGTTGAATACTATTC,2.46
5,CCGACTGGGACAAGGTTACCATAACGCACAGCCA,0.82
6,CCTAGTTGGTCAAGTTCACACACGCTATAGGTAC,2.27
7,ATTAGCAGGCCAAGTTTGGGTCACTCAAACAAAG,1.97
8,GATACAGGGTCACGGCCAGAGTACGCGTATTGAT,6.41
9,GCTAGCAGGCCATTTGGGTCGCTCAATGACGGGC,-0.542
10,TCTAGCAGGCCAGAGGCTCACTCAAGAGGTACGG,-0.758
11,ATCGAAAGGTCGAAGCTGAGTATACCCACCCGAA,3.14
12,CATTCAGGGTCAGCTAGGCCAGAGTAGGGACGGC,3.58
13,TTTGCTAGGTCAGTTGGTCAGCTAACGAGCTGCC,0.42
14,ACAGACAGGTGCTGAAGGTAACTCAGGCTATCAT,-0.341
15,AGAAGGAGGTTAAGATCAGGGAAACAGAATACAT,1.51
16,AGAATGAGGTTAAGATCAGGCAAACAGAATACAT,2.09
17,CCTACTGGGCCAACGTCATTGATCAGTCAAAGCA,0.0251
18,GCTAGCAGGCCGTTTGGGTCACTCAATGACGGGC,0.575
